Hits are enriched below; roughly 1.1% of the tested compounds scored in any of these assays.
HTR5A ag = HTR5A agonism, opioid heterodimer counter-screen; P47898; HTR5A agonist assay, luminescence, cell-based; activation, % at 9.3 µM; hit rate 0.61% among 340,000; AID 504692; in the data active = activation mostly above about 9.5%, no sharp cut-off; inactive = mostly below about 7.6%;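 note: 0% = cells with vehicle only and 100% = reference agonist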
OPRM1-OPRD1 ag = agonists of human mu-delta opioid receptor heterodimerization | hit rate 0.3% among 340,000 | cells, OPRM1-OPRD1 heterodimerization, luminescence | activation, % at 9.3 µM | P35372+P41143;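 note: 0% = vehicle-treated cells and 100% = reference agonist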
Target sequence (P35372 whole entry, looked up): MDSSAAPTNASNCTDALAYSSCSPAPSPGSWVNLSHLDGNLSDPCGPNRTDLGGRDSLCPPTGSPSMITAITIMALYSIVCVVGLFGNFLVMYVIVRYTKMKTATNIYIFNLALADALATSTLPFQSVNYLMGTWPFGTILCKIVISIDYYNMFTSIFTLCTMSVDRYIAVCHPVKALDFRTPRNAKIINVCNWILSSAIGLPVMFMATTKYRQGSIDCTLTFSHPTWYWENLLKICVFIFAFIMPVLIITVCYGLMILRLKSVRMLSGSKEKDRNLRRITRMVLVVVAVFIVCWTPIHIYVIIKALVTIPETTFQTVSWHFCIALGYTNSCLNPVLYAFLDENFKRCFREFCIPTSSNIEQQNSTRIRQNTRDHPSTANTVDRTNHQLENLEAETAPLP
Target sequence (P41143 whole entry, looked up): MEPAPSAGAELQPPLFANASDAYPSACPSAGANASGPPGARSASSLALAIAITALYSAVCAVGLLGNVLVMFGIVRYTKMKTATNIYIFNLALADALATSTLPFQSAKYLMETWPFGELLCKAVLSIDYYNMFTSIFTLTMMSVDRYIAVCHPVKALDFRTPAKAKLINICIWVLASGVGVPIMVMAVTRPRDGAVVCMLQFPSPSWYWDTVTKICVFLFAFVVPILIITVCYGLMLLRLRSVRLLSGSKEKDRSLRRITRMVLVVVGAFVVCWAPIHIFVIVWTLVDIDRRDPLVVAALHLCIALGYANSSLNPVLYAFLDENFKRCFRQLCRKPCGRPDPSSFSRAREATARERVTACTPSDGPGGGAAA
OPRM1-OPRD1 inv = inverse agonists of human mu-delta opioid receptor heterodimerization; P35372+P41143; cell-based MOR-DOR heterodimer luminescence, inverse agonism; inhibition, % at 9.3 µM; hit rate 0.21% among 340,000; in the data active = inhibition above about 22%, passing the limit was not always enough;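 note: 0% = cells with DMSO and 100% = wells without cells with DMSO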
HTR5A inv ctr = HTR5A inverse agonism, opioid heterodimer counter-screen; AID 504634; HTR5A cell line, luminescence; inhibition, % at 9.3 µM; hit rate 0.083% among 340,000; in the data active = inhibition mostly above about 23%, no sharp cut-off; inactive = mostly below about 18%;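 note: 0% = cells with DMSO and 100% = no-cell wells with DMSO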
OPRM1-D1 ag cf = OPRM1-OPRD1 heterodimer agonism, confirmation; activation, % at 9.3 µM; shares compounds with OPRM1-OPRD1 ag; cells, MOR-DOR heterodimerization, luminescence complementation; hit rate 45% among 830;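 note: 0% = vehicle-treated cells and 100% = reference agonist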
HTR5A ag ctr2 = HTR5A agonism, opioid heterodimer counter-screen; shares compounds with OPRM1-OPRD1 ag; HTR5A agonist counterscreen, cell luminescence; activation, % at 9.3 µM; hit rate 8% among 830; in the data active = activation above about 17%;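 note: 0% = vehicle-treated cells and 100% = reference agonist response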
The depositor's hits bear a star. Cut-off read from the data, not from the text of the source, unless noted: active = activation above about 18%; inactive = the rest.

For CN(CC(=O)Nc1ccc(F)c(F)c1F)C(=O)c1ccc2c(c1)NC(=O)CS2 the results were HTR5A ag 11, OPRM1-OPRD1 ag 1, OPRM1-OPRD1 inv -4 and HTR5A inv ctr -26.
`Cc1ccc(C2Nc3ccccc3NC3=C2C(=O)CC(C)(C)C3)c(O)c1` (stereo unspecified) gave HTR5A ag 1, OPRM1-OPRD1 ag -2, OPRM1-OPRD1 inv 7 and HTR5A inv ctr -4.
Screening COc1ccc(C2Nc3ccccc3C(=O)N2c2ccc(F)cc2)cc1CSc1ccccn1 (stereo unspecified) returned HTR5A ag -4, OPRM1-OPRD1 ag 38*, OPRM1-OPRD1 inv -226, HTR5A inv ctr 10, OPRM1-D1 ag cf 46* and HTR5A ag ctr2 3.
`COc1cccc(-c2nnc(NC(=O)c3ccc(Cl)s3)o2)c1` gave HTR5A ag 11, OPRM1-OPRD1 ag 20*, OPRM1-OPRD1 inv -117, HTR5A inv ctr -31, OPRM1-D1 ag cf 2 and HTR5A ag ctr2 -1.
CC(OC(=O)c1ccc([N+](=O)[O-])o1)C(=O)Nc1nc(-c2ccc(F)c(F)c2)cs1 (stereo unspecified) was read as HTR5A ag 8, OPRM1-OPRD1 ag 9, OPRM1-OPRD1 inv -57 and HTR5A inv ctr -17.
`c1ccc(CCNc2ccnc3cc4ccccc4cc23)cc1` gave HTR5A ag 10, OPRM1-OPRD1 ag 32*, OPRM1-OPRD1 inv -164, HTR5A inv ctr 4, OPRM1-D1 ag cf 24* and HTR5A ag ctr2 12.
O=C(NCc1cc([N+](=O)[O-])ccc1O)c1cc(-c2ccncc2)nc2ccccc12 was read as HTR5A ag 4, OPRM1-OPRD1 ag -1, OPRM1-OPRD1 inv 8 and HTR5A inv ctr 20.
`Cn1c2ccccc2c(=O)c2c(=O)n(C3CCCCC3)c(-c3ccco3)nc21` gave HTR5A ag 13*, OPRM1-OPRD1 ag -4, OPRM1-OPRD1 inv 21 and HTR5A inv ctr -48.
`Cc1ccc(/C=N/Nc2ccnc3cc(Cl)ccc23)c(C)c1` gave HTR5A ag -2, OPRM1-OPRD1 ag 18, OPRM1-OPRD1 inv -129 and HTR5A inv ctr 6.
`COc1ccc(Oc2ccc3c(C(F)(F)F)cc(C(F)(F)F)nc3n2)cc1` gave HTR5A ag -1, OPRM1-OPRD1 ag 1, OPRM1-OPRD1 inv -4 and HTR5A inv ctr 2.
Screening O=C(COc1cccc(Cl)c1)Nc1ccccc1N1CCCCC1 returned HTR5A ag -2, OPRM1-OPRD1 ag 0, OPRM1-OPRD1 inv -2 and HTR5A inv ctr 4.
`Cc1ccc(CN2C(=O)C(CC(C)C)Nc3ncnc(N4CCN(c5ccccc5)CC4)c32)cc1` (stereo unspecified) gave HTR5A ag 5, OPRM1-OPRD1 ag -1, OPRM1-OPRD1 inv 8 and HTR5A inv ctr 9.
`O=C(N=Nc1c(O)[nH]c2ccc([N+](=O)[O-])cc12)c1ccccc1[N+](=O)[O-]` gave HTR5A ag -7, OPRM1-OPRD1 ag -4, OPRM1-OPRD1 inv 22 and HTR5A inv ctr 17.
`CN(C)C(CNC(=O)c1ccc(Cl)c(S(=O)(=O)N2CCCCCC2)c1)c1ccccc1` (stereo unspecified) gave HTR5A ag 4, OPRM1-OPRD1 ag 36*, OPRM1-OPRD1 inv -187, HTR5A inv ctr -13, OPRM1-D1 ag cf 1 and HTR5A ag ctr2 -3.
Screening CC(OC(=O)Cc1ccc(Br)cc1)C(=O)NC1CCCCC1C (stereo unspecified) returned HTR5A ag 1, OPRM1-OPRD1 ag -1, OPRM1-OPRD1 inv 3 and HTR5A inv ctr 7.
For CC(=O)NC(CC(=O)NCC(c1ccco1)N(C)C)c1ccccc1 (stereo unspecified) the results were HTR5A ag 4, OPRM1-OPRD1 ag 195*, OPRM1-OPRD1 inv inactive, HTR5A inv ctr -43, OPRM1-D1 ag cf 226* and HTR5A ag ctr2 -1.
Screening C=CCn1c(O)c(C2=c3ccccc3=NC2=O)sc1=Nc1ccc(O)cc1 returned HTR5A ag -8, OPRM1-OPRD1 ag 38*, OPRM1-OPRD1 inv -195, HTR5A inv ctr 21, OPRM1-D1 ag cf 15 and HTR5A ag ctr2 3.
Screening COc1ccccc1NC(=O)c1sc2nc(C)cc(C)c2c1N returned HTR5A ag 4, OPRM1-OPRD1 ag 24*, OPRM1-OPRD1 inv -121, HTR5A inv ctr -9, OPRM1-D1 ag cf 108* and HTR5A ag ctr2 1.
`CCOC(=O)C1(CC2CCCCO2)CCN(Cc2cc3ccccc3[nH]2)CC1` (stereo unspecified) gave HTR5A ag 4, OPRM1-OPRD1 ag 307*, OPRM1-OPRD1 inv inactive, HTR5A inv ctr -9, OPRM1-D1 ag cf 2 and HTR5A ag ctr2 -1.
Screening COc1ccc(C2C(C#N)=C(N)N(c3sc4c(c3C#N)CCCC4)C3=C2C(=O)CC(C)(C)C3)cc1 (stereo unspecified) returned HTR5A ag 1, OPRM1-OPRD1 ag 88*, OPRM1-OPRD1 inv inactive, HTR5A inv ctr -4, OPRM1-D1 ag cf 211* and HTR5A ag ctr2 -5.
Cc1ccc(NC(=O)CSc2nc(N)c3cc4c(nc3n2)CCCC4)cc1 was read as HTR5A ag 2, OPRM1-OPRD1 ag 29*, OPRM1-OPRD1 inv -156, HTR5A inv ctr -22, OPRM1-D1 ag cf 28* and HTR5A ag ctr2 1.
`Cc1ccccc1NC(=S)N1CCN(c2ccccc2Cl)CC1` gave HTR5A ag 8, OPRM1-OPRD1 ag 0, OPRM1-OPRD1 inv 1 and HTR5A inv ctr -28.
Screening COc1ccc(C2C(C#N)=C(N)N(c3sc4c(c3C#N)CCCC4)C3=C2C(=O)CC(C)(C)C3)cc1OC (stereo unspecified) returned HTR5A ag 1, OPRM1-OPRD1 ag 23*, OPRM1-OPRD1 inv -143, HTR5A inv ctr -5, OPRM1-D1 ag cf 31* and HTR5A ag ctr2 25*.
Screening COc1ccc(CN2C(=O)C(CC(C)C)Nc3ncnc(N4CCN(c5ccccc5)CC4)c32)cc1 (stereo unspecified) returned HTR5A ag 0, OPRM1-OPRD1 ag -2, OPRM1-OPRD1 inv 14 and HTR5A inv ctr -16.
Screening Cc1ccc(S(=O)(=O)N2[C@@H](c3ccc(C(C)(C)C)cc3)C(C(=O)O)=CC[C@H]2c2cccs2)cc1 returned HTR5A ag 2, OPRM1-OPRD1 ag 26*, OPRM1-OPRD1 inv -124, HTR5A inv ctr -6, OPRM1-D1 ag cf 24* and HTR5A ag ctr2 14.
CNC1=C(N(C(C)=O)c2ccc(Br)cc2)C(=O)c2ccccc2C1=O was read as HTR5A ag 2, OPRM1-OPRD1 ag 6, OPRM1-OPRD1 inv -30 and HTR5A inv ctr 9.
Screening COC(=O)C1=C(C)N(Cc2ccccc2)C(=NCc2cccc(C(F)(F)F)c2)N[C@H]1c1cccc(C(F)(F)F)c1 returned HTR5A ag 1, OPRM1-OPRD1 ag 45*, OPRM1-OPRD1 inv -246, HTR5A inv ctr -3, OPRM1-D1 ag cf 9 and HTR5A ag ctr2 4.
For CCC(=O)NC(c1ccc(N(C)C)cc1)c1c(O)ccc2ccccc12 (stereo unspecified) the results were HTR5A ag -4, OPRM1-OPRD1 ag -2, OPRM1-OPRD1 inv 10 and HTR5A inv ctr 12.
For Cc1ccc(NC(=O)c2nnn(CC(=O)Nc3ccc4c(c3)OCO4)c2N)cc1C the results were HTR5A ag 8, OPRM1-OPRD1 ag 23*, OPRM1-OPRD1 inv -116, HTR5A inv ctr -29, OPRM1-D1 ag cf 9 and HTR5A ag ctr2 4.
For CCN1C(=O)[C@@H]2[C@@H](c3ccc(-c4ccc(F)cc4)c(OC)c3)N3CCCC[C@@]3(C(=O)OC)[C@@H]2C1=O the results were HTR5A ag 0, OPRM1-OPRD1 ag -2, OPRM1-OPRD1 inv 11 and HTR5A inv ctr -15.
For c1ccc(C2[C@H]3CN(Cc4cccnc4)[C@H](c4ccccc4)C34CC2(c2cccnc2)C4)cc1 (stereo partly specified) the results were HTR5A ag -5, OPRM1-OPRD1 ag 80*, OPRM1-OPRD1 inv -434, HTR5A inv ctr -20, OPRM1-D1 ag cf 75* and HTR5A ag ctr2 -4.

Bioassay records (PubChem BioAssay)
